Counter-ions that a name gives are not always drawn.
Assays:
Settings in all cases: incubation time: 27 h, anaerobic, 37 °C;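 for the amine columns active = adjusted P below 0.05 in both replicates with a change the same way and a mean fold change under 0.8 or over 1.25; inactive = the rest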
[1] = test system: Clostridium sporogenes DSM 1664; experiment: growth (OD595) fold change vs plate DMSO controls (fold change (ratio)); higher = more growth
Outline: (§1)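 Anaerobic mGAM cultures in 96-well plates were grown for 27 h at 37 °C, and absorbance was then read at 595 nm. After blank and compound background correction with 20 µM compound solutions in water, a calibration factor of 5 gave OD. Growth is the fold change relative to the median of each plate's DMSO controls. Values are means of 2 biological replicates, with fold changes above 1.5 set to NA.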

Escherichia coli IAI1 [2] = experiment: as above
Outline: as §1

[3] = test system: Klebsiella aerogenes DSM 30053; experiment: as above
Outline: as §1

[4] = test system: Ruminococcus gnavus DSM 108212; experiment: as above
Outline: as §1

[5] = test system: Klebsiella aerogenes DSM 30053; experiment: fold change of Histamine concentration vs plate DMSO controls (fold change (ratio)); higher = more amine produced, active = hit call of the paper (significant change in both replicates, either direction)
Outline: (§2)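 Using LC–triple-quadrupole MS with dynamic MRM, amines were quantified against external calibration curves and corrected for drift within each batch. Samples were whole anaerobic mGAM cultures of four gut strains, grown 27 h at 37 °C from OD 0.1 before 1:1 dilution, extracted with cold acetonitrile/methanol containing 0.1% formic acid and centrifuged. Compounds were present at 20 µM final (sweeteners at 50 µM final). The numbers are fold changes versus plate DMSO controls, each the mean of 2 biological replicates.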

[6] = test system: Clostridium sporogenes DSM 1664; experiment: fold change of Tryptamine concentration vs plate DMSO controls (fold change (ratio)); higher = more amine produced, active = hit call of the paper (significant change in both replicates, either direction)
Outline: as §2

[7] = test system: Ruminococcus gnavus DSM 108212; experiment: as above
Outline: as §2

Escherichia coli IAI1 [8] = experiment: fold change of Putrescine concentration vs plate DMSO controls (fold change (ratio)); higher = more amine produced, active = hit call of the paper (significant change in both replicates, either direction)
Outline: as §2

[9] = test system: Klebsiella aerogenes DSM 30053; experiment: as above
Outline: as §2

Escherichia coli IAI1 [10] = experiment: fold change of Cadaverine concentration vs plate DMSO controls (fold change (ratio)); higher = more amine produced, active = hit call of the paper (significant change in both replicates, either direction)
Outline: as §2

[11] = test system: Klebsiella aerogenes DSM 30053; experiment: as above
Outline: as §2

[12] = test system: Ruminococcus gnavus DSM 108212; experiment: fold change of 2-Phenylethylamine concentration vs plate DMSO controls (fold change (ratio)); higher = more amine produced, active = hit call of the paper (significant change in both replicates, either direction)
Outline: as §2

Row | SMILES | growth [1] | growth (Escherichia coli IAI1 [2]) | growth [3] | growth [4] | fold change of Histamine concentration [5] | fold change of Tryptamine concentration [6] | fold change of Tryptamine concentration [7] | fold change of Putrescine concentration (Escherichia coli IAI1 [8]) | fold change of Putrescine concentration [9] | fold change of Cadaverine concentration (Escherichia coli IAI1 [10]) | fold change of Cadaverine concentration [11] | fold change of 2-Phenylethylamine concentration [12]
1 | c1ccc2c(c1)-c1cccc3c1c-2cc1ccccc13 [Benzo[b]fluoranthene] (20 µM) | 1.08 | 0.997 | 1.04 | 1 | 0.993 (inactive) | 1.03 (inactive) | 1.02 (inactive) | 1 (inactive) | 1.02 (inactive) | 1.03 (inactive) | 1.01 (inactive) | 1.04 (inactive)
2 | C#CCN(C)Cc1ccccc1 [Pargyline hydrochloride] (20 µM) | 0.983 | 0.989 | 1.03 | 0.999 | 0.983 (inactive) | 1.01 (inactive) | 1.01 (inactive) | 0.99 (inactive) | 1.01 (inactive) | 1 (inactive) | 1.01 (inactive) | 0.995 (inactive)
3 | C=C(C)[C@@H]1CC=C(/C=N/O)CC1 [Perillartine] (50 µM) | 1.04 | 1.04 | 1.09 | 1.11 | 0.933 (inactive) | 1.02 (inactive) | 1 (inactive) | 0.985 (inactive) | 1.03 (inactive) | 0.99 (inactive) | 1.02 (inactive) | 1 (inactive)
4 | CCC1=C(C)CN(C(=O)NCCc2ccc(S(=O)(=O)NC(=O)N[C@H]3CC[C@H](C)CC3)cc2)C1=O [Glimepiride] (20 µM) | 1.02 | 1.03 | 1.02 | 0.969 | 0.985 (inactive) | 0.934 (inactive) | 0.995 (inactive) | 0.976 (inactive) | 0.997 (inactive) | 1.04 (inactive) | 0.993 (inactive) | 1.02 (inactive)
5 | CCN(CC)CCOCCOC(=O)C(CC)(CC)c1ccccc1 [Oxeladin citrate] (20 µM) | 1.05 | 0.997 | 1 | 1.01 | 0.957 (inactive) | 1.01 (inactive) | 0.889 (inactive) | 1.01 (inactive) | 1.02 (inactive) | 1.01 (inactive) | 0.994 (inactive) | 0.865 (inactive)
6 | O=C1[C@H](CC[C@H](O)c2ccc(F)cc2)[C@@H](c2ccc(O)cc2)N1c1ccc(F)cc1 [Ezetimibe] (20 µM) | 1.3 | 1.1 | 1.02 | 0.955 | 0.972 (inactive) | 0.796 (inactive) | 0.858 (inactive) | 1.02 (inactive) | 1 (inactive) | 0.987 (inactive) | 0.992 (inactive) | 0.832 (inactive)
7 | C=C1CC[C@H](O)C/C1=C/C=C1\CCC[C@]2(C)[C@@H]([C@H](C)CCCC(C)C)CC[C@@H]12 [Cholecalciferol] (20 µM) | 0.913 | 0.971 | 0.962 | 1.05 | 1.08 (inactive) | 0.975 (inactive) | 1.03 (inactive) | 0.96 (inactive) | 1.01 (inactive) | 0.984 (inactive) | 1.07 (inactive) | 1.13 (inactive)
8 | N=C(N)N/N=C/c1c(Cl)cccc1Cl [Guanabenz acetate] (20 µM) | 0.918 | 0.923 | 0.914 | 1.48 | 1.02 (inactive) | 1.03 (inactive) | 1.02 (inactive) | 0.979 (inactive) | 0.99 (inactive) | 1.01 (inactive) | 0.973 (inactive) | 1.02 (inactive)
9 | CC1=Nc2ccc(Cl)cc2S(=O)(=O)N1 [Diazoxide] (20 µM) | 1.06 | 1.01 | 0.986 | 1.21 | 1.1 (inactive) | 1.09 (inactive) | 1.16 (inactive) | 0.991 (inactive) | 1.06 (inactive) | 0.943 (inactive) | 1.1 (inactive) | 1.35 (active)
10 | CC1(C)S[C@@H]2[C@H](NC(=O)[C@H](C(=O)O)c3ccsc3)C(=O)N2[C@H]1C(=O)O [Ticarcillin sodium] (20 µM) | 0 | 1.22 | 1.02 | 0 | 1.04 (inactive) | 0.0277 (active) | 0.0454 (active) | 1.21 (inactive) | 1.02 (inactive) | 1.44 (active) | 0.996 (inactive) | 0.0536 (active)
11 | C[C@]1(Cn2ccnn2)[C@H](C(=O)O)N2C(=O)C[C@H]2S1(=O)=O [Tazobactam] (20 µM) | 0.105 | 1 | 0.973 | 1.05 | 0.904 (inactive) | 0.703 (active) | 1.05 (inactive) | 1.05 (inactive) | 1.04 (inactive) | 0.989 (inactive) | 1.03 (inactive) | 1.1 (inactive)
12 | O=C1c2c(O)ccc(O)c2C(=O)c2c(NCCNCCO)ccc(NCCNCCO)c21 [Mitoxantrone dihydrochloride] (20 µM) | 0.733 | 0.831 | 1.02 | 1.24 | 0.924 (inactive) | 1.01 (inactive) | 0.978 (inactive) | 0.999 (inactive) | 1.02 (inactive) | 0.988 (inactive) | 1.04 (inactive) | 0.958 (inactive)
13 | Cc1nccn1CC1CCc2c(c3ccccc3n2C)C1=O (centres undefined) [Ondansetron hydrochloride] (20 µM) | 0.937 | 0.997 | 0.989 | 1.08 | 1.01 (inactive) | 1.03 (inactive) | 1.01 (inactive) | 1.05 (inactive) | 0.978 (inactive) | 1.01 (inactive) | 0.995 (inactive) | 1.01 (inactive)
14 | COc1cc(OC)c(C(=O)CCCN2CCCC2)c(OC)c1 [Buflomedil hydrochloride] (20 µM) | 1.11 | 1.03 | 0.965 | 0.743 | 1.08 (inactive) | 1.08 (inactive) | 1.03 (inactive) | 1.04 (inactive) | 1.02 (inactive) | 1.03 (inactive) | 0.997 (inactive) | 0.992 (inactive)
15 | CCN(CC)C(C)CN1c2ccccc2Sc2ccccc21 (centres undefined) [Ethopropazine hydrochloride] (20 µM) | 1.04 | 0.975 | 0.954 | 0.823 | 1.01 (inactive) | 1.03 (inactive) | 0.928 (inactive) | 1.05 (inactive) | 1 (inactive) | 1.04 (inactive) | 0.992 (inactive) | 0.984 (inactive)
16 | CN(C)CCCC1(c2ccc(F)cc2)OCc2cc(C#N)ccc21 (centres undefined) [Citalopram hydrobromide] (20 µM) | 0.923 | 0.992 | 0.994 | 1.08 | 0.919 (inactive) | 0.955 (inactive) | 0.845 (inactive) | 0.927 (inactive) | 1 (inactive) | 0.991 (inactive) | 1.01 (inactive) | 0.788 (inactive)
17 | CCOc1ccc2nc(S(N)(=O)=O)sc2c1 [Ethoxzolamide] (20 µM) | 0.955 | 0.957 | 0.989 | 0.925 | 1.04 (inactive) | 0.934 (inactive) | 0.994 (inactive) | 1.27 (inactive) | 0.997 (inactive) | 0.981 (inactive) | 0.989 (inactive) | 1 (inactive)
18 | Cc1ccc(/C(=C\CN2CCCC2)c2ccccn2)cc1 [Triprolidine hydrochloride] (20 µM) | 1.08 | 1.01 | 0.998 | 1.1 | 1.05 (inactive) | 1.02 (inactive) | 1.01 (inactive) | 1.09 (inactive) | 1.02 (inactive) | 0.797 (inactive) | 0.987 (inactive) | 0.986 (inactive)
19 | CNCCCN1c2ccccc2CCc2ccccc21 [Desipramine hydrochloride] (20 µM) | 0.96 | 1.09 | 0.971 | 1.12 | 1.06 (inactive) | 0.982 (inactive) | 0.946 (inactive) | 1.01 (inactive) | 1.01 (inactive) | 1.56 (inactive) | 0.987 (inactive) | 0.934 (inactive)
20 | CCSc1ccc2c(c1)N(CCCN1CCN(C)CC1)c1ccccc1S2 [Thiethylperazine maleate] (20 µM) | 1.26 | 1.05 | 1.17 | 0.847 | 1.01 (inactive) | 0.971 (inactive) | 0.851 (inactive) | 1.07 (inactive) | 1.07 (inactive) | 1.06 (inactive) | 1.05 (inactive) | 0.915 (inactive)
21 | Cc1cc2cc3c(C)cc(=O)oc3c(C)c2o1 [Trioxsalen] (20 µM) | 1.03 | 1.14 | 0.991 | 1.02 | 1.08 (inactive) | 0.974 (inactive) | 0.966 (inactive) | 1.13 (inactive) | 0.997 (inactive) | 1.03 (inactive) | 0.985 (inactive) | 0.936 (inactive)
22 | NNc1nncc2ccccc12 [Hydralazine hydrochloride] (20 µM) | 0.972 | 0.997 | 1 | 0.792 | 1.07 (inactive) | 0.967 (inactive) | 1.03 (inactive) | 0.983 (inactive) | 1.01 (inactive) | 0.997 (inactive) | 0.994 (inactive) | 0.96 (inactive)
23 | O=C(O)c1cn(-c2ccc(F)cc2)c2cc(N3CCNCC3)c(F)cc2c1=O [Sarafloxacin] (20 µM) | 0.012 | 0.0263 | 0.182 | 0.896 | 0.129 (active) | 0.0563 (active) | 0.8 (inactive) | 0.832 (inactive) | 0.651 (active) | 0.244 (active) | 0.969 (inactive) | 0.894 (inactive)
24 | CO/N=C(\C(=O)N[C@@H]1C(=O)N2C(C(=O)OC(C)OC(C)=O)=C(COC(N)=O)CS[C@H]12)c1ccco1 (some centres undefined) [Cefuroxime axetil] (20 µM) | 0.673 | 1.18 | 1.1 |  | 0.905 (inactive) | 1.03 (inactive) | 0.936 (inactive) | 0.933 (inactive) | 1.05 (inactive) | 1.27 (active) | 1.02 (inactive) | 0.94 (inactive)
25 | CNC[C@H](O)[C@@H](O)[C@H](O)[C@H](O)CO [Meglumine] (20 µM) | 0.956 | 1.07 | 1.05 | 0.994 | 0.883 (inactive) | 1.04 (inactive) | 1.02 (inactive) | 1.25 (inactive) | 0.979 (inactive) | 0.99 (inactive) | 1.06 (inactive) | 0.998 (inactive)
